Test results taken from PubChem BioAssay (NCATS).
Records with an inconclusive call do not appear. Calls of active or inactive are those of the source. Calls follow the shape of the dose curve; as a rule, active = well fitted curve in the direction sought with a large enough effect; inconclusive = small, poorly fitted or top-dose-only effect, or another doubt; inactive = no such curve, though single readings can be large; an effect the other way counts as inactive or inconclusive.

Experiments:
[1] = target: Glutathione peroxidase 1 (Homo sapiens) (UniProt P07203); assay: Primary qHTS Assay for Inhibitors of Recombinant Selenoprotein Glutathione Peroxidase 1 (GPX1) (AID 1845191); also: nearly all actives have a fitted effect of over 65% in size
Sequence of Glutathione peroxidase 1 (Homo sapiens) (P07203 whole entry, looked up): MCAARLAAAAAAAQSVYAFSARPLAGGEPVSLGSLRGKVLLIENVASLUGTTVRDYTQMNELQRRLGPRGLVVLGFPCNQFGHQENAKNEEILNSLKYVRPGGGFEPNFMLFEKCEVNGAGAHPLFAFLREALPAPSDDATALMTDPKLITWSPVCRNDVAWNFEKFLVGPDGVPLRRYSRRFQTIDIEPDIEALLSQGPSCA
Summary of the method: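 NADPH consumption tracked by fluorescence at 340/450 nm between t=0 and t=15 min, room temperature. Final mix: 10 nM GPX1, 100 nM glutathione reductase, 1 mM GSH, 0.5 mM NADPH, 0.5 mM cumene hydroperoxide, 0.01% BSA; 30 min compound–enzyme preincubation.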

[2] = target: Phospholipid hydroperoxide glutathione peroxidase GPX4 (Homo sapiens) (UniProt P36969); assay: Primary qHTS Assay for Inhibitors of Recombinant Selenoprotein Glutathione Peroxidase 4 (GPX4) (AID 1845192); also: nearly all actives have a fitted effect of over 65% in size
Sequence of Phospholipid hydroperoxide glutathione peroxidase GPX4 (Homo sapiens) (P36969 whole entry, looked up): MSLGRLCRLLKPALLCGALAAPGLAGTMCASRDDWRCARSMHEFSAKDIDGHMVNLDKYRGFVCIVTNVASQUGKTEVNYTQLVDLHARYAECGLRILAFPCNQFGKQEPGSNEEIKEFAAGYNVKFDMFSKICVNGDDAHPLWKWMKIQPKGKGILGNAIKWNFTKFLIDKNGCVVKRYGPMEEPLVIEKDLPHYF
Summary of the method: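 NADPH consumption followed by fluorescence at 340/450 nm, t=0 and after 15 min at room temperature. Reaction started with cumene hydroperoxide (0.5 mM final) after 30 min compound–GPX4 preincubation; final 200 nM GPX4, 100 nM GR, 1 mM GSH, 0.5 mM NADPH.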

[3] = target: Luciferin 4-monooxygenase (Photinus pyralis) (UniProt P08659); assay: Primary firefly luciferase (FLuc) qHTS assay for identification of artifact compounds. (AID 1845220); also: nearly all actives have a fitted effect of over 60% in size
Summary of the method: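 FLuc 10 nM; luciferin 10 uM; ATP 10 uM; Tris-acetate pH 7.6, Mg-acetate 10 mM; 15 min RT preincubation; 5 min reaction; luminescence.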

[4] = Primary fluorescence-based thiol-reactive (MSTI) qHTS assay for identification of artifact compounds. (AID 1845221); also: nearly all actives have a fitted effect of over 65% in size; also: potency is read from the fitted curve at half-maximal effect
Summary of the method: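 Compounds were incubated 1 h at room temperature in the dark with the MSTI probe (4 uM) in PBS pH 7.4, 2% DMSO. Signals were normalized between Acetyl-MSTI and MSTI.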

[5] = tested on: Nanoluciferase (engineered Oplophorus gracilirostris luciferase); assay: Primary Nanoluciferase (NLuc) qHTS assay for identification of artifact compounds. (AID 1845222);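 also: NLuc secreted into diluted conditioned medium of S16 cells; series mostly up to about 54 µM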
Summary of the method: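 NLuc from S16 cell medium (1:55) plus test compounds, 15 min, room temperature. Luminescence after Nano-Glo (1:100) addition, 5 min.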

[6] = Primary redox qHTS assay for identification of artifact compounds. (AID 1845223)
Summary of the method: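 Redox-cycling detection via DTT (250 uM final) oxidation coupled to Amplex Red (25 uM)/HRP (250 mU/mL) in HBSS. 15 min preincubation plus 30 min after DTT, room temperature. Ex/Em 525/598 nm; 4-parameter Hill fit against DMSO and 10 uM DA3003.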

Measured: Potency

CC1=C(C(=O)O)/C(=C\CO[C@@H]2O[C@H](CO)[C@@H](O)[C@H](O)[C@H]2O)C(OC(=O)/C=C/c2ccc(O)cc2)C1 (some centres not stated)
active: [4] 4.62 µM
inactive: all other assays above

O=C(CCCCN1CCOCC1)Nc1ccc(-c2cccnc2)cc1
inactive: all assays above

C[C@H](C/C=C/C(C)(C)O)[C@H]1CC[C@@]2(C)[C@@H]3[C@@H](O[C@@H]4O[C@H](CO)[C@@H](O)[C@H](O)[C@H]4O)C=C4C(CC[C@H](O)C4(C)C)[C@]3(C=O)CC[C@]12C (some centres not stated)
inactive: all assays above

CC12CCC(C(OC3OC(COC4OCC(O)(CO)C4O)C(O)C(O)C3O)C1)C(C)(C)O2 (configuration not stated)
inactive: all assays above

CNC(=O)c1ccccc1Nc1nc(Nc2ccc(N3CCNCC3)cc2)ncc1Cl
active: [4] 3.36 µM
inactive: all other assays above

CC(C(O)/C=C/C(C)(C)O)C1CCC2(C)C3C(=O)C=C4C(CCC(O)C4(C)C)C3(C)CCC12C (configuration not stated)
inactive: all assays above

N#C[C@@H]1CCCN1C(=O)CNC12CC3CC(CC(O)(C3)C1)C2
inactive: all assays above

CCNCc1nc2c(N)nc3ccccc3c2n1CC(C)(C)O
inactive: all assays above

CC(C)C(=O)OC[C@H]1O[C@H](O[C@H]2O[C@H](CO)[C@@H](O)[C@H](O)[C@H]2O)[C@H](O)[C@@H](O)[C@@H]1O
inactive: all assays above

COc1cc(NC(=O)Nc2cccc(CNC(=O)O[C@H]3CCOC3)c2)ccc1-c1cnco1
inactive: all assays above

Oc1ccc2nc(CN3CCC(Cc4ccccc4F)CC3)[nH]c2c1
inactive: all assays above

COc1c2c(cc3c1-c1c(cc4c(c1OC)OCO4)CC(C)C(C)C3)OCO2 (configuration not stated)
inactive: all assays above

[N-]=[N+]=N[C@]1(CO)O[C@@H](n2ccc(=O)[nH]c2=O)[C@@H](O)[C@@H]1O
inactive: all assays above

N[C@H]1Cc2ccccc2N(O)C1=O
inactive: all assays above

CCC(C)C(=O)OC1CC(O)C23C4OCC5(C(O)CC2C1(C)C(O)O4)C3C(=O)CC1(C)C(c2ccoc2)CC2OC215 (configuration not stated)
inactive: all assays above

CC(=O)O[C@@H]1[C@@H](O)[C@H](C)O[C@@H](O[C@H]2[C@@H]3C=CO[C@@H](O[C@@H]4O[C@H](CO)[C@@H](O)[C@H](O)[C@H]4O)[C@@H]3[C@@]3(CO)O[C@@H]23)[C@@H]1OC(=O)/C=C/c1ccccc1
inactive: all assays above

C[C@@H]1C(=O)O[C@H]2[C@H](O)C34[C@H]5C[C@@H](C(C)(C)C)C36[C@@H](OC(=O)[C@@H]6O)O[C@@]4(C(=O)O5)[C@@]12O (some centres not stated)
inactive: all assays above

COC(=O)C1(C)CCC2(C(=O)O)CCC3(C)C(=CCC4C5(C)CC(O)C(OC6OCC(O)C(O)C6O)C(C)(CO)C5CCC43C)C2C1 (configuration not stated)
inactive: all assays above

C=C1C(OC(=O)/C(C)=C\C)[C@@]23CCC4[C@@](C)(CCC[C@@]4(C)C(=O)O)C2CC[C@H]1C3OC(C)=O (some centres not stated)
inactive: all assays above

CC1(C)CCCC2(C)C=C(C(=O)O)C(O)CC12 (configuration not stated)
inactive: all assays above

COc1cc2ncnc(Nc3ccc(F)c(Cl)c3)c2cc1NC(=O)/C=C/CN1CCCCC1
inactive: all assays above

C=C1C(=O)O[C@H]2[C@H]1CC/C(C)=C/CC[C@@]1(C)O[C@@H]21
inactive: all assays above
